Bioassay records as filed in PubChem.
Shown are actives, neighbours in structure and some others; about 2.7% of the full set was active somewhere.
MITF act: activators of MITF-driven TRPM1 promoter activity in SK-MEL-5 cells | SK-MEL-5 TRPM1-promoter luciferase, 24 h; % of positive control, neutral wells = 0 | activation, % at 12.5 µM | actives 0.75% (n = 300,000) | AID 588334;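 active = mean activation of at least 80% with every replicate also reaching 80%; inconclusive = mean reaches 80% but some replicate falls short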
F508del corr: correctors of CFTR F508del function in bronchial epithelial cells. CFBE cells, YFP halide quenching; stimulated with forskolin plus potentiator P3; % fluorescence drop versus neutral controls. activity (quench increase), % at 7.58 µM. actives 0.36% (n = 350,000). AID 720511;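 active = mean added fluorescence quench of at least 8% versus neutral control, with both replicates also reaching 8%; inconclusive = only one of the mean or replicate conditions met; inactive = mean below 8% and not both replicates reaching 8%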;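 note: cells transiently co-express mutant CFTR-F508del with the halide-sensitive YFP; corrector assay measuring rescue of mutant channel to the surface after 24 h compound exposure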
HIV Env fusion: inhibitors of HIV Env-mediated cell fusion | AID 651610 | HeLa-JRFL Env/CEM21 cell fusion, luciferase | inhibition, % at 12.3 µM | actives 1.1% (n = 360,000);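 active = mean replicate inhibition score of at least 50 and every replicate individually at or above 50; inconclusive = only one of the two criteria met; inactive = mean below 50 and not all replicates reaching 50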
Wnt bcat act: activators of Wnt/beta-catenin signaling; activation, % at 9.35 µM; AID 743398; Wnt/beta-catenin reporter cell assay, activator, plate reader; actives 1.2% (n = 300,000); in the data active = activation above about 30%, passing the limit was not always enough; inconclusive = no clear call, values can overlap the other calls
INS-1E GSIS act: GLuc luminescence reporter in INS-1E cells, primary screen for activators of glucose-dependent secretion of insulin; INS-1E GLuc reporter insulin secretion, 2-3 h; activation, % at 16.6 µM; actives 0.61% (n = 370,000);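 active = lowest replicate activation of at least 40%, so every replicate reaches that level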
A number is an active result; - = inactive; ? = inconclusive; . = no result given; ! = repeats disagree; [ ] = dose if it differs, or a comment.

SMILES	MITF act	F508del corr	HIV Env fusion	Wnt bcat act	INS-1E GSIS act
O=C(CCNC(=O)c1ccccc1Cl)NCCC1=CCCCC1	-	-	58.4	-	-
COc1ccc(S(=O)(=O)Nc2ccc3c(c2)CC(=O)N([C@H](C)CO)C[C@H](C)[C@H](CN(C)S(=O)(=O)c2ccccc2)O3)cc1	.	-	84[16.7 µM]	.	-
O=C(CSc1ncn(-c2ccccc2)n1)c1cccs1	90	.	-	?	.
O=C(N/N=C/c1ccc2c(c1)OCO2)c1cc(-c2ccncc2)nc2ccccc12	-	.	-	-	-
COc1cc(-c2cc(=O)c3c(C)cc(O)cc3o2)cc(OC)c1OC	-	-	-	-	-
CN1CCN(C(=O)C[C@@H]2CC[C@H]3[C@@H](COc4ccc(NC(=O)C5CCCC5)cc4C(=O)N3C)O2)CC1	.	-	.	.	-
CCCCCCCCCCCCCCCCn1cc[n+](C)c1	-	-	128	-	186
CCCCCCNC(=O)CNC(=S)N(Cc1cccs1)C1CCCCC1	.	-	58.8	-	-
COc1ccc(NC(=O)N(C)C[C@@H]2OCCCC[C@H](C)Oc3ccc(NS(C)(=O)=O)cc3C(=O)N([C@@H](C)CO)C[C@H]2C)cc1	.	-	.	.	-
COc1ccc2nc(N3CCN(C(=O)C4COc5ccccc5O4)CC3)sc2c1 (stereo not drawn)	100	-	-	-	-
COc1ccccc1CN1C[C@@H]2N[C@H](C1)C2c1ccc(/C=C/c2ccccc2)cc1 (stereo partly drawn)	.	-	.	.	-
COc1ccc(Cn2nnnc2C(c2cc3cccc(C)c3[nH]c2=O)N2CCN(C)CC2)cc1 (stereo not drawn)	-	-	-	-	-
COC(C)(C)c1cc(C(C)(C)C)nc(N)n1	-	.	-	.	48.1
Cc1cc2c(c(=O)o1)[C@@]1(C(=O)N(C)c3ccc([N+](=O)[O-])cc31)C1=C(CCCC1=O)O2	.	-	-	-	-
COc1cccc(-c2ccc([C@@H]3[C@@H](C#N)N(C(=O)Cc4ccccc4)[C@@H]3CO)cc2)c1	.	-	-	.	-
O=C(C[C@@H]1C=C[C@@H](NC(=O)Nc2cc(F)ccc2F)[C@H](CO)O1)Nc1ccccc1	.	-	-	.	-
Nc1nc(Cl)cc(N2CCC(c3cc(-c4ccc(Cl)cc4Cl)n[nH]3)CC2)n1	-	.	102	-	.
C[C@@H]1CCCCO[C@H](CN(C)Cc2ccc(C(=O)O)cc2)[C@H](C)CN([C@H](C)CO)C(=O)c2cc(NS(=O)(=O)c3cn(C)cn3)ccc2O1	.	-	-	.	-
COC(=O)C[C@@H]1C[C@H]2c3cc(NC(=O)c4cccnc4)ccc3O[C@H]2[C@@H](CO)O1	.	-	-	.	-
Cc1nonc1CN(C)C(=O)CC1C(=O)NCCN1Cc1c(F)cccc1Cl (stereo not drawn)	-	-	-	-	-
CCSc1nc(-c2ccccc2)c2cc(Cl)ccc2n1	-	.	-	-	.
COc1ccc(N=Nc2cc(C)ccc2O)cc1	-	-	-	54	-
C[C@H](O)C#Cc1cnc2c(c1)C(=O)N([C@@H](C)CO)C[C@@H](C)[C@@H](CN(C)C(=O)Nc1ccc(F)cc1)O2	.	-	-	.	-
COc1ccc(-c2cn(CC[C@@H]3CC[C@H](NS(=O)(=O)c4ccccc4C)[C@@H](CO)O3)nn2)cc1	.	-	-	.	-
COc1cc(C(=O)Nc2ccc(C)cc2)c2ccccc2n1	-	11	-	-	-
SMILES	MITF act	F508del corr	HIV Env fusion	Wnt bcat act	INS-1E GSIS act
Cc1cc([N+](=O)[O-])ccc1NC(=O)c1csc(C)c1C	124	-	-	-	-
C[C@@]12C(=O)N(c3cccc(Cl)c3)C(=O)N1[C@H](c1ccc(Cl)cc1)[C@@H]1C(=O)N(C3CCCCC3)C(=O)[C@@H]12	-	-	103	-	-
CCN(CC)CCOC(=O)c1ccc(NC(=O)/C=C/c2cccs2)cc1	-	-	-	?	-
CCCNC(=O)N1CC2(CCN(C(=O)C3CCCCC3)CC2)c2c([nH]c3cc(OC)ccc23)[C@H]1CO	.	-	.	.	-
CC1(C)Cc2c(sc(NC(=O)Cc3ccccc3)c2C#N)CO1	-	-	-	-	-
CCc1ccc(CNc2ccc3c(c2)ncn3C)cc1	-	-	.	?	-
COC(=O)Cn1cnc2c(Cl)nc(F)nc21	-	-	89	-	-
COc1ccc(Cl)cc1NC(=O)Nc1cnccn1	-	-	71	-	-
Cc1ccc(/C=N/NC(=O)c2cccs2)cc1[N+](=O)[O-]	117.4	.	-	40.4	-
O=S(=O)(N[C@@H]1CC[C@@H](CCn2cc(-c3cccc(F)c3)nn2)O[C@@H]1CO)c1ccccc1	.	-	-	.	-
Cc1ccc(/C=N/Nc2ccccn2)s1	103.7	-	-	-	-
C[C@@H]1CN([C@H](C)CO)C(=O)c2cccc(NC(=O)c3ccncc3)c2O[C@H]1CN(C)Cc1ccc(Cl)c(Cl)c1	.	-	74.9[16.7 µM]	.	-
O=C(O)CSc1nnc(Cc2ccccc2)n1Cc1ccccc1	-	.	-	-	57
COC(=O)[C@]12C[C@H](CC(=O)NCc3cccc(C(F)(F)F)c3)C(=O)N(Cc3ccc4c(c3)OCO4)C1=C[C@H](C(C)(C)C)O[C@@H]2C	.	-	59	-	-
C[C@H]1CN([C@@H](C)CO)C(=O)Cc2cc(NC(=O)Nc3ccc(C(F)(F)F)cc3)ccc2O[C@@H]1CN(C)Cc1ccccc1	.	-	82[16.7 µM]	.	-
Cn1c(-c2nonc2N)nc2ccccc21	.	-	-	-	-
COC(=O)CNC(=O)Cn1nc(C)c([N+](=O)[O-])c1C	-	-	-	38	-
COc1ccc(OCc2nnc3n2N=C(c2ccc(C)cc2)CS3)cc1	-	-	-	-	-
COCc1nc(-c2ccc(-c3ccccc3)nc2OC)no1	.	.	-	49	.
COc1cc(OC)cc(C(=O)Oc2ccc(/C=N/Nc3nc4ccccc4s3)cc2OC)c1	-	.	-	41	-
O=[N+]([O-])c1cccc(COc2cccc(CN3CCCC3)c2)c1	-	-	59.5	-	-
Cc1ccsc1C(=O)Nc1nccs1	-	-	-	-	-
CO/N=C/c1ccc(N2CCN(C(=O)c3ccc(F)cc3)CC2)c([N+](=O)[O-])c1	-	.	-	-	.
COC(=O)c1cnc(SCc2ccc(Cl)cc2)n1C	-	-	-	-	-
